Screens deposited in PubChem BioAssay by National Center for Advancing Translational Sciences (NCATS).
DT40 TDP1 no CPT: qHTS for Inhibitors of human tyrosyl-DNA phosphodiesterase 1 (TDP1): qHTS in cells in absence of CPT | Potency, µM (doses to about 46.2 µM), most hits filed as inhibitors | AID 686978, 2013 | 420,000 compounds, 15% hits | DT40 Tdp1-/- hTDP1 cells, no CPT, ATP luminescence, 48 h; further: nearly all actives have a fitted effect of over 55% in size
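A cellular qHTS used chicken DT40 cells lacking endogenous Tdp1 but carrying stably transfected human TDP1. Compounds were applied without camptothecin, and cell growth kinetics were judged by ATP-dependent luminescence after ≥48 hr.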
ELG1 DNA repair: inhibitors of ELG1-dependent DNA repair in HEK293T cells; Potency, µM (doses to about 46.1 µM), most hits filed as inhibitors; HEK293T ELG1-luciferase reporter, luminescence, 16 h; DNA damage induced by 5-fluorouridine; 330,000 compounds, 2.3% hits; further: nearly all actives have a fitted effect of over 55% in size
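DMSO vehicle served as the neutral condition. Each well held 2,000 cells given 5-fluorouridine plus compound; after 16 hr at 37 °C/5% CO2, ONE-Glo was added and luciferase measured 30 min later.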
Gal4-VP16 FLuc: inhibits Gal4-VP16 luciferase reporter, ROR gamma counter-screen | Drosophila S2 Gal4-VP16 UAS-luciferase, luminescence, 20 h | Potency, µM (series often up to 53.6 µM), usual class: inhibitors | 310,000 compounds, 3.5% hits;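 further: Gal4-VP16 expression switched on by copper sulfate through the metallothionein promoter; nearly all actives have a fitted effect of over 50% in size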
IL-1B inflam inh: blocks inflammasome-driven IL-1 beta release; activity change, % at 57.5 µM; 360,000 compounds, 4.7% hits; THP-1 LPS/ATP IL-1B secretion, AlphaLISA, 16 h; hits give low values; AID 743279; in the data active means activity change below about -50%; inconclusive means mostly about -30% to -49%
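Secreted IL-1B measured by AlphaLISA bead assay after 16 h compound exposure of THP-1 cells; compounds (final up to 57.5 uM) added 1 h before LPS (250 ng/mL) and ATP (1.25 mM) stimulation; lower signal means less secretion.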
RORgamma inh: ROR gamma (mouse) transcription inhibition; Potency, µM (doses to about 53.6 µM), hits mostly inhibitors; Drosophila S2 Gal4-RORgamma UAS-luciferase reporter, 20 h; 310,000 compounds, 5.4% hits; AID 2551; further: nearly all actives have a fitted effect of over 60% in size
Target sequence (P51450 whole entry, looked up, the tested form may be a part): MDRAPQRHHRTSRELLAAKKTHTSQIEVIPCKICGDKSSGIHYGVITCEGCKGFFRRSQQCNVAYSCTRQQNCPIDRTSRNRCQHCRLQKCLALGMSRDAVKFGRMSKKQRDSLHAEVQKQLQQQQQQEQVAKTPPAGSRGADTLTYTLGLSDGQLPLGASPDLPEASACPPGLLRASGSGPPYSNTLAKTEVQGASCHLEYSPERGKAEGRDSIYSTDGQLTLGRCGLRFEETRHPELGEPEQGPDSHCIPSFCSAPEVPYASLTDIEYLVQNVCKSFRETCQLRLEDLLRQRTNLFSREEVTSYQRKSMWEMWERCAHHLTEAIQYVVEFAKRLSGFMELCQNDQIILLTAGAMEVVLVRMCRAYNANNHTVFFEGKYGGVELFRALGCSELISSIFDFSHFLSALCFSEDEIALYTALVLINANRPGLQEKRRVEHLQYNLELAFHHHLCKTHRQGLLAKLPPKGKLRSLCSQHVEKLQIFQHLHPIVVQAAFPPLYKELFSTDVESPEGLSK
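Read-out: Photinus luciferase luminescence; inhibitors lower reporter signal. Insect Schneider cells with Gal4-ROR gamma fusion under metallothionein promoter, UAS reporter; 700 uM final copper sulfate induction, 20 hr, ambient temperature.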
DT40 TDP1 CPT: growth inhibition of DT40 Tdp1-/-;hTDP1 cells with camptothecin (screen for TDP1 inhibitors). chicken DT40 Tdp1-/-;hTDP1 cells + 20 nM CPT, ATP luminescence, 48 h. Potency, µM (doses to about 46.2 µM), usual class: inhibitors. 420,000 compounds, 12% hits; further: nearly all actives have a fitted effect of over 55% in size
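Chicken DT40 Tdp1-/- cells complemented with human TDP1, 400 cells/well, exposed to compounds plus 20 nM camptothecin for at least 48 h at 37 C; viability read as ATP content by CellTiter-Glo luminescence.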
Of the large screens only hits and unclear results are named; the others gave an inactive call. An excerpt weighted towards active compounds, which were near 21% of everything screened. Unless noted, the call rests on the fitted dose curve; in most records, active means well fitted curve in the direction sought with a large enough effect; inconclusive means small, poorly fitted or top-dose-only effect, or another doubt; inactive means no such curve, though single readings can be large; an effect the other way counts as inactive or inconclusive.

Cc1ccc(-c2csc(N3CCN(c4cc5c(cc4Cl)nc(C(C)N)n5CCCO)CC3)n2)cc1 (stereo unspecified)	none
O=C(Nc1cccc(NC(=S)NC(=O)c2cccs2)c1)c1ccccc1	DT40 TDP1 no CPT inconclusive, Gal4-VP16 FLuc inconclusive, RORgamma inh 10µM
CCc1ccccc1Nc1nn2c(=O)c3ccc(C(=O)NCc4cccs4)cc3nc2s1	DT40 TDP1 no CPT 21µM, DT40 TDP1 CPT inconclusive (no result: ELG1 DNA repair, Gal4-VP16 FLuc, IL-1B inflam inh, RORgamma inh)
Cn1nnnc1SCCCNCc1ccccc1OCc1ccc(Cl)cc1	DT40 TDP1 no CPT 23µM, DT40 TDP1 CPT 18µM (no result: ELG1 DNA repair, Gal4-VP16 FLuc, IL-1B inflam inh, RORgamma inh)
COc1cccc2cc(C(=O)NCc3ccco3)c(=Nc3ccc(C(=O)O)cc3)oc12	DT40 TDP1 no CPT 16.4µM, ELG1 DNA repair inconclusive, IL-1B inflam inh -85.1, RORgamma inh inconclusive, DT40 TDP1 CPT inconclusive
CC(C)(C)OC(=O)[C@H](Cc1ccccc1)NC(=O)c1nc[nH]c1C(=O)N1CCc2ccccc2C1	DT40 TDP1 no CPT inconclusive, Gal4-VP16 FLuc inconclusive, RORgamma inh inconclusive, DT40 TDP1 CPT inconclusive
O=C(N/N=C/C=C/c1ccccc1[N+](=O)[O-])c1cc(-c2cccnc2)nc2ccccc12	DT40 TDP1 no CPT 21µM, ELG1 DNA repair 16µM, Gal4-VP16 FLuc 5.6µM, RORgamma inh 7.1µM, DT40 TDP1 CPT inconclusive
CC(=O)c1ccc(NC(=O)COc2ccccc2C(=O)Nc2ccccc2)cc1	DT40 TDP1 no CPT 11.2µM, ELG1 DNA repair inconclusive, DT40 TDP1 CPT 11.2µM
O=C(O)CCCC(=O)Nc1cccc(-c2nc3ccccc3[nH]2)c1	none
Cc1cccc(C)c1NC(=O)[C@@]1(CC(=O)O)CC(/C=C/c2ccccc2)=NO1	none
Cc1ccc(NS(=O)(=O)c2cccc(C(=O)Nc3cc(C)on3)c2)cc1	DT40 TDP1 no CPT inconclusive, ELG1 DNA repair 21µM, RORgamma inh inconclusive, DT40 TDP1 CPT inconclusive
c1ccc(C2=Nc3c(ccc4ccccc34)C(c3ccncc3)=NN2)cc1	DT40 TDP1 no CPT 21µM, ELG1 DNA repair inconclusive, DT40 TDP1 CPT 8.2µM
Cc1onc(-c2c(F)cccc2Cl)c1C(=O)N(Cc1ccccc1)C(C)C	DT40 TDP1 no CPT 9.2µM, DT40 TDP1 CPT inconclusive
Cc1ccc(CNC(=O)CCCN2C(=O)CCn3nc(-c4cn(C)c5ccccc45)cc32)cc1	none (no result: ELG1 DNA repair, Gal4-VP16 FLuc, IL-1B inflam inh, RORgamma inh)
O=C(CNC(=O)c1ccccc1F)NCC(c1cccs1)N1CCOCC1 (stereo unspecified)	none (no result: Gal4-VP16 FLuc, RORgamma inh)
O=C(CCCN1C(=O)/C(=C/c2ccccc2Cl)SC1=S)N1CCCC1	DT40 TDP1 no CPT 21µM, ELG1 DNA repair inconclusive, IL-1B inflam inh -66, RORgamma inh 8.9µM, DT40 TDP1 CPT inconclusive
COCCn1c(=O)cnc2cnc(N(C)C)nc21	none (no result: ELG1 DNA repair, IL-1B inflam inh)
CCOC(=O)c1c(C)c(-c2ccccc2)n(CC(=O)NCCC(C)C)c1C	DT40 TDP1 no CPT 10µM, DT40 TDP1 CPT inconclusive
O=c1c(C=NCC2CCCO2)c(-c2ccccc2)[nH]n1-c1ccc([N+](=O)[O-])cc1 (stereo unspecified)	DT40 TDP1 no CPT inconclusive, ELG1 DNA repair inconclusive, DT40 TDP1 CPT inconclusive
COc1ccc(NC(=O)c2oc3ccccc3c2NC(=O)c2cc(=O)c3c(C)cc(C)cc3o2)cc1	DT40 TDP1 no CPT 2.9µM, DT40 TDP1 CPT inconclusive (no result: ELG1 DNA repair, Gal4-VP16 FLuc, IL-1B inflam inh, RORgamma inh)
Cc1onc(-c2c(Cl)cccc2Cl)c1C(=O)N(C)Cc1ccccc1	none
CC1CC(C)CN(Cc2nc(N)nc(Nc3ccc4ccccc4c3)n2)C1 (stereo unspecified)	DT40 TDP1 no CPT 21µM, ELG1 DNA repair inconclusive, IL-1B inflam inh inconclusive, DT40 TDP1 CPT 23µM (no result: Gal4-VP16 FLuc)
O=C(Nc1ccc(F)c(Cl)c1)c1cc(C2CCCN(C(=O)CCc3ccccc3)C2)on1 (stereo unspecified)	DT40 TDP1 no CPT inconclusive, DT40 TDP1 CPT inconclusive (no result: ELG1 DNA repair, Gal4-VP16 FLuc, RORgamma inh)
CCCCC#Cc1cncc(C(=O)NN)c1	Gal4-VP16 FLuc 7.9µM, RORgamma inh 7.9µM
CSCCC(C(=O)Nc1c(C)cccc1C)N(C)CCc1ccccc1 (stereo unspecified)	DT40 TDP1 no CPT 16µM, DT40 TDP1 CPT 18µM (no result: ELG1 DNA repair, Gal4-VP16 FLuc, RORgamma inh)
Cc1noc(C)c1CC(=O)N1CCOc2c(cc(-c3nc4ccccc4s3)cc2OC2CCOC2)C1 (stereo unspecified)	none (no result: ELG1 DNA repair, Gal4-VP16 FLuc, IL-1B inflam inh, RORgamma inh)
COc1ccc(CN2C[C@@H](CO)O[C@@H](n3cnc4c(NCCN(C)C)ncnc43)C2)cc1	DT40 TDP1 CPT inconclusive (no result: ELG1 DNA repair, Gal4-VP16 FLuc, RORgamma inh)
